Assay [1] deals with T1, Serine/threonine-protein kinase TBK1 (Homo sapiens) (UniProt Q9UHD2).
T1 sequence (whole entry): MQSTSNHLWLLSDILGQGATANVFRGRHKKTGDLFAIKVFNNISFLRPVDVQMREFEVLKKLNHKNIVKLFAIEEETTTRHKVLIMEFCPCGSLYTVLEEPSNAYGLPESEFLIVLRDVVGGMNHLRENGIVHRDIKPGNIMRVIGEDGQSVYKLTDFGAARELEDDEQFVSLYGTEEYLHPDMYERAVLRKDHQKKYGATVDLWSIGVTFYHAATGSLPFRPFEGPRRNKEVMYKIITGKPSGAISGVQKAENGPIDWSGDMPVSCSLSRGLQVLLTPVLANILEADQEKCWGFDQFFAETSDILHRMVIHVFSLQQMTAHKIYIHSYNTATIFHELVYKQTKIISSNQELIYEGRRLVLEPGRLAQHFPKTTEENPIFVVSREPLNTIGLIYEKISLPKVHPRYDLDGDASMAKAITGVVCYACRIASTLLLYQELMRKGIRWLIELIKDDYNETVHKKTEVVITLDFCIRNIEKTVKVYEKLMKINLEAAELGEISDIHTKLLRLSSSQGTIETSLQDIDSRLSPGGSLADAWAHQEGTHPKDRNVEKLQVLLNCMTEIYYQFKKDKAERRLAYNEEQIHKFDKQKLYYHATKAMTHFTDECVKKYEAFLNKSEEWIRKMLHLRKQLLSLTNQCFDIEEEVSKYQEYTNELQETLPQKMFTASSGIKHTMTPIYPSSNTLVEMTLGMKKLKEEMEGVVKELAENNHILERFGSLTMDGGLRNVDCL
Particulars: at 10 µM.

The target of assay [2] is T2, TGF-beta receptor type-1 (Homo sapiens) (UniProt P36897).
T2 sequence (whole entry): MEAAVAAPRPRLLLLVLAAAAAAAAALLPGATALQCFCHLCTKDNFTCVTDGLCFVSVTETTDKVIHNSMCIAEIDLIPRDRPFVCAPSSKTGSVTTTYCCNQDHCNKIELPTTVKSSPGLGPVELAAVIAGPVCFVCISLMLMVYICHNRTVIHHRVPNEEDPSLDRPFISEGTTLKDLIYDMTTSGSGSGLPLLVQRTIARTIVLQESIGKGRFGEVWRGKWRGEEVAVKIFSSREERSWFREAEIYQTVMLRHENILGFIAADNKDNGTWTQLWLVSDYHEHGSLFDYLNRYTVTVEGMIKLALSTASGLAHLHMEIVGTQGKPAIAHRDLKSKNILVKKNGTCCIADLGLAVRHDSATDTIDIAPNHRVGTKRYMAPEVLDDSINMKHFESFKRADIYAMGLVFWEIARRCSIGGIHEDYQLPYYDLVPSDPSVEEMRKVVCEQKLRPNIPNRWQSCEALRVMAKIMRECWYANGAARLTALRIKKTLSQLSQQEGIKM
Particulars: at 1 µM.

The target in assay [3] is T2, TGF-beta receptor type-1 (Homo sapiens). Particulars: at 10 µM.
The target of assay [4] is Insulin-like growth factor 1 receptor (Homo sapiens) (UniProt P08069). Particulars: at 1 µM.
Sequence of Insulin-like growth factor 1 receptor (Homo sapiens) (P08069 31-736 limits assumed): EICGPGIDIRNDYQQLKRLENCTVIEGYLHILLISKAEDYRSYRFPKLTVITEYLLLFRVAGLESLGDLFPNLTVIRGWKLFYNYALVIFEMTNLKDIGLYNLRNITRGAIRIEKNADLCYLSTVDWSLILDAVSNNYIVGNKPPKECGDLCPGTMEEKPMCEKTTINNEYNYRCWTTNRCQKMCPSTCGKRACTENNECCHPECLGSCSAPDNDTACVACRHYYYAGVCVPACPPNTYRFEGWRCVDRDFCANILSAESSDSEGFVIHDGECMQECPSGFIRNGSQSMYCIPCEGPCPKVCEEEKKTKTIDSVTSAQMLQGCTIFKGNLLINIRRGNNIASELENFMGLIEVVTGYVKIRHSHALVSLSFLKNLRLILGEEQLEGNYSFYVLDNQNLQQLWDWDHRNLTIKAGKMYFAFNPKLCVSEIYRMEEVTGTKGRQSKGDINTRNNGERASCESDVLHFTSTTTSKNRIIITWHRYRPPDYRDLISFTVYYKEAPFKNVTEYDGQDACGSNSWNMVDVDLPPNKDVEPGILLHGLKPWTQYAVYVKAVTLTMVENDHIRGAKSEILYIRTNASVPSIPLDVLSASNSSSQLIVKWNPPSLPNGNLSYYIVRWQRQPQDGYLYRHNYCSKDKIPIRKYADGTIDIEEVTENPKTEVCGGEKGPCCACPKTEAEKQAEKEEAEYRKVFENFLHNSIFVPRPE
Sequence of Insulin-like growth factor 1 receptor (Homo sapiens) (P08069 741-1367 limits assumed): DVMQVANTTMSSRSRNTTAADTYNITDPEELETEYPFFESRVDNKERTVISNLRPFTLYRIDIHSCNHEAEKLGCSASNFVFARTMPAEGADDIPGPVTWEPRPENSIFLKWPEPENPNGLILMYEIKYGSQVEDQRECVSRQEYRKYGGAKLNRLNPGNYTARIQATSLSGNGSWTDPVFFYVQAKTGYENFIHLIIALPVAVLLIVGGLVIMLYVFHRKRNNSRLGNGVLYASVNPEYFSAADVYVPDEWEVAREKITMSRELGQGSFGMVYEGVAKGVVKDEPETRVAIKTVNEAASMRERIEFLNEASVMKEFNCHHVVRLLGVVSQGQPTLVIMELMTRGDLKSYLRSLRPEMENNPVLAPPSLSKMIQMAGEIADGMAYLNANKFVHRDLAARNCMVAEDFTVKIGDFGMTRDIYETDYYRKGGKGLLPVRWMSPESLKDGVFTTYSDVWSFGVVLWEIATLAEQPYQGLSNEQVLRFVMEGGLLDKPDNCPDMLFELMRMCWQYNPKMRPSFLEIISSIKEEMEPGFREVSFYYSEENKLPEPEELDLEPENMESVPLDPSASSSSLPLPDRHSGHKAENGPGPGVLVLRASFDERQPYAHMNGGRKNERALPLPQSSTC
Assay [5] has the same target. Particulars: at 10 µM.
For assay [6], the target named is T3, Inhibitor of nuclear factor kappa-B kinase subunit alpha (Homo sapiens) (UniProt O15111).
T3 sequence (whole entry): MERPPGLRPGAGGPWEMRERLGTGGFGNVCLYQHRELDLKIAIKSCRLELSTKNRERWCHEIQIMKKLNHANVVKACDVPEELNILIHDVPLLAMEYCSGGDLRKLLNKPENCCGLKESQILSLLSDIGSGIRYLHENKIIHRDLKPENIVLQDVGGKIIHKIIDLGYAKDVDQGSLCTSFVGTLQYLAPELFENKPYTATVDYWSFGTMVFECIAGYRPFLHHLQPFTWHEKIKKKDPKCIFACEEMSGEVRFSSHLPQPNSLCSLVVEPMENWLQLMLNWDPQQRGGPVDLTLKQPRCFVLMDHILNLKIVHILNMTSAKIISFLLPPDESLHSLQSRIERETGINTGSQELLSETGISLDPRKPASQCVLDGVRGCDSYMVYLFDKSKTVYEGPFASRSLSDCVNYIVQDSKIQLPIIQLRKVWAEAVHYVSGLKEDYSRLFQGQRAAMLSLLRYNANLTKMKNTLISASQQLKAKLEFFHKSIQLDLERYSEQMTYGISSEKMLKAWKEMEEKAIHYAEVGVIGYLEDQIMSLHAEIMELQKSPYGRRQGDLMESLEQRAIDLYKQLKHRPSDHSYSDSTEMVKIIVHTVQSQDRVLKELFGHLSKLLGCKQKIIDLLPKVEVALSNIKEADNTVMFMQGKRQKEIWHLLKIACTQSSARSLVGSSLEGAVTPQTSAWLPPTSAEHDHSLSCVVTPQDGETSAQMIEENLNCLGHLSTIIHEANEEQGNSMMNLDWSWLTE
The note with it: at 1 µM.

The target of assay [7] is T3, Inhibitor of nuclear factor kappa-B kinase subunit alpha (Homo sapiens). Particulars: at 10 µM.
Assay [8] deals with T4, Inhibitor of nuclear factor kappa-B kinase subunit beta (Homo sapiens) (UniProt O14920).
T4 sequence (whole entry): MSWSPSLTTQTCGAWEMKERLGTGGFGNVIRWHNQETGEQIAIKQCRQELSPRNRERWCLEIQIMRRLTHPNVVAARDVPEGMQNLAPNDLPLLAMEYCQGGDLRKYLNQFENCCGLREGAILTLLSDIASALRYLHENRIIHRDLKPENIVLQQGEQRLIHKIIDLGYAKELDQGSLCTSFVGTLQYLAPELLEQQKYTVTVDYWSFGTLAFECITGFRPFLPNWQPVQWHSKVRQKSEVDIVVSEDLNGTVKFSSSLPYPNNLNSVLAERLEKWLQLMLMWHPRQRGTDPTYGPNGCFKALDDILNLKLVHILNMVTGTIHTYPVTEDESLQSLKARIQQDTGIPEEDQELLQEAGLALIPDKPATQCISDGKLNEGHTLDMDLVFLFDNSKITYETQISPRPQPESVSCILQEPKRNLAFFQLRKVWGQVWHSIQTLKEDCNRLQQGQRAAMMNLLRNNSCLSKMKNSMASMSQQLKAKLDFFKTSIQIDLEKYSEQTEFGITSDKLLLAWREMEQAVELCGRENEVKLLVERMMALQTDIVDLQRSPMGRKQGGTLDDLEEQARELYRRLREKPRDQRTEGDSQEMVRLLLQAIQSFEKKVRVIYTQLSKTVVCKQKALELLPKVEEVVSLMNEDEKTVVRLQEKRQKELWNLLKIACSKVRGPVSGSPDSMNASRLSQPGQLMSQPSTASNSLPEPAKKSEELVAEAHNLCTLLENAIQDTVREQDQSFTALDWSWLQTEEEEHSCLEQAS
The note with it: at 1 µM.

For assay [9], the target named is T4, Inhibitor of nuclear factor kappa-B kinase subunit beta (Homo sapiens). The note with it: at 10 µM.
For assay [10], the target named is Insulin receptor (Homo sapiens) (UniProt P06213). Particulars: at 1 µM.
Sequence of Insulin receptor (Homo sapiens) (P06213 28-758 limits assumed): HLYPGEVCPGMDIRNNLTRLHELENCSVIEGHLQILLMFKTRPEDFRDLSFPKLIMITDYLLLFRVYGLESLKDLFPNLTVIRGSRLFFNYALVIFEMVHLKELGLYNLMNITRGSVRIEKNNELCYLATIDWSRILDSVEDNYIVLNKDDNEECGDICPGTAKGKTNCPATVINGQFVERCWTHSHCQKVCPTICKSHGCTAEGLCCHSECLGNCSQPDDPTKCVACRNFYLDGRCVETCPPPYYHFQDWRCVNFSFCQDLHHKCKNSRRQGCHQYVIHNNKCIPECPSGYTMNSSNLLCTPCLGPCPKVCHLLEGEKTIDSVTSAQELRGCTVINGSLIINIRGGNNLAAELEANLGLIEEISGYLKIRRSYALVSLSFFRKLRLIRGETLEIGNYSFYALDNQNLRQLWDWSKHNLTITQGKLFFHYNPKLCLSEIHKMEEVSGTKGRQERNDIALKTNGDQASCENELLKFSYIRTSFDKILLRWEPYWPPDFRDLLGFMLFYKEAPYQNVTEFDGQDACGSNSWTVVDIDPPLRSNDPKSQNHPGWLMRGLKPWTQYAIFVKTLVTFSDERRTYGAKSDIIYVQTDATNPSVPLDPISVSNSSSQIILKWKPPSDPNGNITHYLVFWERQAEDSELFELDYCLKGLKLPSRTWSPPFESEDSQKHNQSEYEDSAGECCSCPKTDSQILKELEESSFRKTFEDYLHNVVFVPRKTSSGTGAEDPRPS
Sequence of Insulin receptor (Homo sapiens) (P06213 763-1382 limits assumed): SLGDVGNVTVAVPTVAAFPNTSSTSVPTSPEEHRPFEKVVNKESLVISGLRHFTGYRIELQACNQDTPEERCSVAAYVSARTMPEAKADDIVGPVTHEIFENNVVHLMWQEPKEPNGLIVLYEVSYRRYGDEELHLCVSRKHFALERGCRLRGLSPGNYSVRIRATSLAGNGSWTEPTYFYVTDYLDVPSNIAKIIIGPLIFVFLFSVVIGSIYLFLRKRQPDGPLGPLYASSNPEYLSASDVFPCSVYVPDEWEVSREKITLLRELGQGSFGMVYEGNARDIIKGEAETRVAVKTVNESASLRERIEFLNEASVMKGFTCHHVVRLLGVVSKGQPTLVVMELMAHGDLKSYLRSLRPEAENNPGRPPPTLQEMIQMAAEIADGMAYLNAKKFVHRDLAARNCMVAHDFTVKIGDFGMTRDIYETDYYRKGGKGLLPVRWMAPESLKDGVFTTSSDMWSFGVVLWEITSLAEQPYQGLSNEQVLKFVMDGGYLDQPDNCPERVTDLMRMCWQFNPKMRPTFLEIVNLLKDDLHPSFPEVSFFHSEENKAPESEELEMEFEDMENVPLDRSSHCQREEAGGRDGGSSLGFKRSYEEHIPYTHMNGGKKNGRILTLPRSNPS

In the case of `CC(C)(C)n1nc(Cc2cccc3ccccc23)c2c(N)ncnc21`, the residual activity in assay [1] amounted to 67%; in assay [2], 78%; in [3] it was 57%; in [4] it was 100%; in assay [5], 73%; in assay [6] it was 99%. In addition, the residual activity in assay [7] came to 128%; in assay [8], 104%; in assay [9], 92%; in assay [10] it was 98%.

In general, residual activity refers to the signal under treatment as a percentage of the control signal.

For the origin of these results see ChEMBL document CHEMBL2218924, “A broad activity screen in support of a chemogenomic map for kinase signalling research and drug discovery” (Biochem J, 2013).
